# High-throughput results: PubChem, National Center for Advancing Translational Sciences (NCATS)
# Sampled rows, rich in hits. Any-hit rate of the full collection: about 6.4%.
# VP16 counter: counter-screen for ROR gamma inhibitors: Gal4-VP16 reporter; Potency, µM (series often up to 53.6 µM), inactives show top-dose activity, negative = inhibition, usual class: inhibitors; 310,000 tested, 3.5% active; Drosophila S2 Gal4-VP16 UAS-luciferase, luminescence, 20 h;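 further: Gal4-VP16 expression switched on by copper sulfate through the metallothionein promoter; nearly all actives have a fitted effect of over 50% in size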
# RORg inh: blocks mouse ROR gamma transcriptional activity; Drosophila S2 Gal4-RORgamma UAS-luciferase reporter, 20 h; Potency, µM (highest dose often 53.6 µM), for inactives: at the top dose activity change, negative = inhibition, usual class: inhibitors; 310,000 tested, 5.4% active; further: nearly all actives have a fitted effect of over 60% in size
# Target sequence (P51450 whole entry, looked up, the tested form may be a part): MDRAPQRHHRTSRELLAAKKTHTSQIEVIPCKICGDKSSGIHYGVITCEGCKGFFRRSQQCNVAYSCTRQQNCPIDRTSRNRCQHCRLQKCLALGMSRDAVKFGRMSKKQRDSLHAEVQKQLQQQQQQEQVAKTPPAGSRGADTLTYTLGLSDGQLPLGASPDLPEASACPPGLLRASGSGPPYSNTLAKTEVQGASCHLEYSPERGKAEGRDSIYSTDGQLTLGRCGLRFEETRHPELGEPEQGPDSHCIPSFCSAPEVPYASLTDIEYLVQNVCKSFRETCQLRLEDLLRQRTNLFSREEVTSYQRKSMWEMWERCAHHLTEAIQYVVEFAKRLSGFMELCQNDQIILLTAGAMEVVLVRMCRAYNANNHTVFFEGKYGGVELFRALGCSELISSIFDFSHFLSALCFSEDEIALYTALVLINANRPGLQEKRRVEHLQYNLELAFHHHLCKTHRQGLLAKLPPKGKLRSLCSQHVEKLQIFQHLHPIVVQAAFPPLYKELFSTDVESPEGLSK
#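 A Gal4/UAS one-hybrid system in insect cells: metallothionein-promoter Gal4–ROR gamma fusion plus Photinus luciferase reporter. Copper sulfate 700 uM final, 20 hr ambient incubation, luminescent detection after 10 min with reagent.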
# KinaseGlo FLuc: counter-screen: inhibitors of Kinase-Glo firefly luciferase; 200,000 tested, 0.28% active; Q27757; Kinase-Glo luciferase, ATP luminescence, 8 min; Potency, µM (series often up to 38.3 µM), for the others: at the highest dose activity change, negative = inhibition, actives largely listed as inhibitors; further: nearly all actives have a fitted effect of over 60% in size
#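 Inhibition of Kinase-Glo luciferase light generation was assessed at 10 uM ATP in pH 7.2 imidazole buffer, with luminescence measured after eight minutes at ambient temperature.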
# * marks the source's active call; other numbers are inactive results; ? = inconclusive; . = no result shown; [ ] = another dose, or the depositor's remark. The call rests on the fitted dose curve; in most records, active means well fitted curve in the direction sought with a large enough effect; inconclusive means small, poorly fitted or top-dose-only effect, or another doubt; inactive means no such curve, though single readings can be large; an effect the other way counts as inactive or inconclusive. On the % scale 0 is the no-effect control and ±100 the full control effect; potency means the concentration at half of the fitted maximal effect.
SMILES,VP16 counter,RORg inh,KinaseGlo FLuc
O=S(=O)(c1ccccc1)N1CCN(C(=S)Nc2ccccc2Cl)CC1,?,-8%,.
CC(=O)Nc1nc2cc3c(cc2s1)OCCO3,-13%,?,.
Cc1[nH]n(-c2ccccc2)c(=O)c1/C=N/NC(=O)C(C)C,3.2µM*,6.3µM*,-3%
Cc1[nH]n(-c2ccccc2)c(=O)c1C=NCC1CCCO1 (stereo not given),21%,19%,-1%
COc1ccc(NC(=O)/C(Cl)=C(/Cl)S(=O)Cc2ccc(Cl)cc2)cn1 (stereo not given),2.8µM*,0.79µM*,-2%
Cc1ccc(C(=O)c2ccccc2C(=O)O)c(O)c1,2%,1%,1%
O=C(CSc1ccc(Br)cc1)Nc1ccccc1Oc1ccccc1,-4%,-3%,5%
Oc1ccc(/C=N/Nc2nc(-c3cccnc3)nc3ccccc23)c(O)c1,11µM*,?,.
CC(C(=O)NCc1ccccn1)c1ccc([N+](=O)[O-])cc1 (stereo not given),19%,-28%,1%
O=C(CCCC[C@@H]1SC[C@H]2NC(=O)N[C@H]12)Nc1ccc(C(=O)O)cc1,-9%,6%,.
CC1Cc2cc(S(=O)(=O)N3CCN(c4ccccc4F)CC3)ccc2N1C(=O)C1CC1 (stereo not given),7%,27%,.
COc1ccc(C(=O)NC(=S)Nc2ccc3oc(=O)ccc3c2)cc1,-16%,-14%,-2%
O=C(COc1ccc(Cl)cc1)Nc1ccc(Cl)cn1,14%,?,.
C/C(=N\NC(=S)NC(C)C)c1ccc(Cl)s1,?,1.1µM*,-5%
COc1ccccc1CNc1ncncc1-c1ccccc1C(F)(F)F,4%,0%,.
Fc1ccc(NC(=S)NCCc2ccccn2)cc1,?,10µM*,0%
Cc1cc(C)nc(NS(=O)(=O)c2ccc(NC(=O)Cc3ccccc3F)cc2)n1,8%,1%,.
CC(NC(=O)C(=O)NN=C1CCCC1)c1ccccc1 (stereo not given),1%,-4%,-1%
CCC(=O)O[C@]1(C(=O)CCl)[C@@H](C)CC2C3C[C@H](F)C4=CC(=O)C=CC4(C)[C@@]3(F)C(O)CC21C (stereo not given in full),-7%,-16%,.
CCCNC(=O)C1CC(c2cccc(F)c2)=NO1 (stereo not given),11%,13%,.
CCc1cc[n+](C2=C([O-])c3ccccc3C(=O)/C2=N\S(=O)(=O)c2cccs2)cc1,16µM*,3.5µM*,0%
Cc1cccc(OCCCCCn2ccnc2)c1,9%,?,-1%
COc1ccccc1/C=C/C=N/n1c(-c2n[nH]c3c2CCC3)n[nH]c1=S,0%,-30%,.
CCC(=O)N1CCc2cc(S(=O)(=O)N3CCN(c4cc(C)ccc4C)CC3)ccc21,17%,-23%,.
Cc1cc(C)cc(NC(=S)Nc2ccccn2)c1,4.5µM*,1.1µM*,-7%
SMILES,VP16 counter,RORg inh,KinaseGlo FLuc
COCc1nc2ccccc2n1Cc1ccccc1C,9%,?,-1%
O=c1oc(-c2ccccc2)nc2c1C1(CCCCC1)Cc1ccccc1-2,-1%,-25%,2%
C=CCNC(=S)NC(=O)c1oc2ccccc2c1C,?,6.3µM*,-4%
COCCn1c(=O)c(-c2cccs2)nc2cnc(Oc3cccc(Cl)c3)nc21,-7%,?,-1%
O=C(NNc1cccc(Cl)c1)c1cccnc1Oc1ccccc1,-7%,9%,.
Cc1ccc(-c2nc(-c3ccccn3)no2)cc1,2µM*,0.89µM*,3.2µM*
CC(=O)n1cc(/C=N/NC(=O)c2ccc([N+](=O)[O-])cc2)c2ccccc21,?,3.5µM*,.
COc1ccc(/C=C(/NC(=O)c2ccccc2)C(=O)N2CCC(C)CC2)cc1,2%,9%,.
O=C(Oc1ccc(Cl)c2cccnc12)c1cccc([N+](=O)[O-])c1,1.6µM*,1.1µM*,-3%
Cc1cc(C)nc(SC2CC(=O)N(c3ccc(Cl)cc3)C2=O)n1 (stereo not given),-86%,14µM*,.
NC(=O)N/N=C/c1ccc([N+](=O)[O-])o1,?,-22%[10 µM],-6%
COc1ccc(-c2c(C)nn(-c3ccccc3)c2N)cc1OC,0%,38%,-1%
NC(=O)C1CCN(Cc2nc3cc(Cl)ccc3c(=O)[nH]2)CC1,22%,-3%,17%
COC(=O)c1sccc1NC(=S)Nc1cccc(F)c1,?,18µM*,.
COC(=O)C(Cc1c[nH]c2ccccc12)NC(=O)c1ccccc1Br (stereo not given),3%,-3%,.
CSCC[C@H](NC(=O)c1ccc(Cl)c([N+](=O)[O-])c1)c1nc2ccccc2[nH]1,?,1%,-1%
O=C(N/N=C1/C[C@@H](O)[C@@H](O)[C@@H]2[C@@H]3C(=O)N(Cc4ccccc4)C(=O)[C@H]3CC[C@H]12)OCc1ccccc1,-6%[10 µM],3%[10 µM],.
C[C@@H]1C(=O)O[C@H]2C[C@@]34[C@H]5C[C@@H](C(C)(C)C)[C@]36[C@H](OC(=O)[C@H]6O)O[C@]4(C(=O)O5)[C@]21O,8%,-1%,.
O=C(N/N=C/c1cccs1)c1cccc(NC(=O)c2ccc(Cl)cc2)c1,13µM*,10µM*,0%
CC(c1n[nH]c(=S)n1-c1ccc(F)cc1)N1CCCCC1 (stereo not given),?,13µM*,0%
CC(=N\Nc1ccccc1)/C(=N/O)C(=O)Nc1ccccc1,0%,14%,-3%
COc1ccccc1CNS(=O)(=O)c1cc(-c2cc(C)no2)ccc1C(C)C,-1%,11%,.
Fc1ccc(-n2c(-c3ccc4c(c3)OCO4)n[nH]c2=S)cc1Cl,?,?,1%
C/C(=C1/C(=O)N(c2ccc([N+](=O)[O-])cc2)N=C1c1ccccc1)N(C)C,14µM*,?,-6%
COc1cc(OC)c(S(=O)(=O)Nc2ccc(C)cn2)cc1NC(C)=O,-2%,7%,4%
SMILES,VP16 counter,RORg inh,KinaseGlo FLuc
Cc1ccc(Cl)c(NC(=O)CCl)c1Cl,?,?,-2%
CCOC(=O)c1ccc(NC(=O)N2CCN(C(=O)c3ccco3)CC2)cc1,3%,-20%,-2%
CCOc1cc(NC(=S)Nc2ccc(Cl)cc2)c(OCC)cc1NC(C)=O,?,11µM*,-4%
COc1ccc2c3c(cccc13)C(=O)N(O)C2=O,?,-4%,3%
CCOC(=O)N1CCN(S(=O)(=O)c2ccc(C(=O)NNc3nc4cc(C)cc(C)c4s3)cc2)CC1,5µM*,11µM*,-3%
O=C(Nc1ccc(OCC(F)(F)C(F)F)c(C(F)(F)F)c1)c1ccccc1O,-8%[0.365 µM],7.9µM*,1%
COc1ccccc1NC(=S)NCc1ccccc1,?,14µM*,.
CC1CCC(C(C)C)C(OC(=O)COC(=O)c2cccn2C)C1 (stereo not given),2%,13%[10 µM],-5%
Cc1noc(C)c1CSCC(=O)N(C)CC(=O)Nc1ccccc1Cl,10%,2%,.
C=CCNC(=S)NC(CC(=O)OC)c1ccc2c(c1)OCO2 (stereo not given),-6%,?,0%
O=C(CNC(=O)c1ccccc1F)OCc1nc2ccccc2s1,-16%,-7%,-4%
CN(Cc1ccccc1Cl)C(=O)C1CCC(=O)N(C2CCCCCC2)C1 (stereo not given),-1%,29%,.
CCCCCC(=O)Nc1ccc(Cl)cn1,-13%,40%,-4%
